Screens from PubChem BioAssay.
A selection: hits, their analogues and other compounds. The true share with any hit is near 3%.
FBA Mtb inh – Mtb FBA enzyme inhibitors, primary screen, biochemical, fluorescence, strain H37Rv. 360,000 tested, 2.3% active. AID 588726, 2011. inhibition, % at 1 µM. purified M. tuberculosis FBA, fluorescence read-out; in the data active = inhibition above about 27%;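 also: 0% = vehicle and 100% = reference inhibitor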
Rv3671c inh – Rv3671c serine protease inhibitors, primary screen, biochemical, fluorescence polarization, M. tuberculosis H37Rv; P9WHR9; inhibition, % at 5.96 µM; 320,000 tested, 0.048% active; AID 2606, 2010; in the data active = inhibition above about 38%;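 also: extracellular domain of Rv3671c used as enzyme; 0% = enzyme with DMSO and 100% = no enzyme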
Target sequence (P9WHR9 whole entry, looked up, the tested form may be a part): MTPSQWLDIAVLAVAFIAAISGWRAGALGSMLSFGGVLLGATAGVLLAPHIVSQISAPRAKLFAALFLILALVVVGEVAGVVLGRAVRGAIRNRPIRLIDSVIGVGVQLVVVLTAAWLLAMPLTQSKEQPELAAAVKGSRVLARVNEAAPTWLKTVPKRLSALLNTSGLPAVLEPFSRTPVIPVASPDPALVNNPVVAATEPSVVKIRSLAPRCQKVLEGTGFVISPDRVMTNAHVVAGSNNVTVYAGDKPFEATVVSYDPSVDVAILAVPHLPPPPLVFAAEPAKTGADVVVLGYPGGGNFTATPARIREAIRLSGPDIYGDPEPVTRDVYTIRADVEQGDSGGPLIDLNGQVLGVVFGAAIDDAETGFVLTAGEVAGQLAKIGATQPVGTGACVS
FadD28 binding – inhibitors of FadD28 bisubstrate probe binding, primary screen, biochemical, fluorescence polarization, single point; Mycobacterium tuberculosis FadD28 fatty-acid-AMP ligase; inhibition, % at 12.5 µM; 360,000 tested, 0.22% active; AID 588549, 2011; in the data active = inhibition above about 8.5%, passing the limit was not always enough; inconclusive = no clear call, values can overlap the other calls
GDH-TPI counter – GDH-TPI coupling enzyme inhibitors, primary screen, artefact control for M. tuberculosis FBA inhibitor project, biochemical, absorbance, full deck; GDH-TPI coupled enzyme counterscreen, NADH absorbance; inhibition, % at 4.8 µM; 360,000 tested, 1.2% active; AID 588335, 2011; in the data active = inhibition above about 30%;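 also: 0% = DMSO wells and 100% = wells lacking the enzyme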
BioA inh – M. tuberculosis BioA enzyme inhibitors, primary screen, biochemical, plate reader, single point, HTS; 360,000 tested, 0.096% active; 7,8-diaminopelargonic acid synthase BioA (Mycobacterium tuberculosis); AID 602481, 2012; inhibition, % at 9.99 µM; purified M. tuberculosis BioA enzyme; in the data active = inhibition above about 40%; inconclusive = no clear call, values can overlap the other calls
Numbers without * were called inactive; ? = inconclusive; · = not tested or not shown; + = active, no number.

SMILES | FBA Mtb inh | Rv3671c inh | FadD28 binding | GDH-TPI counter | BioA inh
O=C(N[C@H]1CC[C@@H](CCn2cc(-c3ccccn3)nn2)O[C@H]1CO)c1ccncc1 | · | · | · | · | -1
COC(=O)c1ccc(/C=N/NC(=S)NC(C)C)cc1 | -3 | 9 | -2 | 48* | -2
CCN(CC)c1ccc(C(=O)OCC(=O)NCC2CCCO2)cc1 (stereo unspecified) | 0 | -7 | -3 | 32* | ·
COc1ccc(CC(N)c2csc(Nc3ccc(C(C)=O)cc3)n2)cc1 (stereo unspecified) | 3 | · | 0 | 38* | -8
Cc1cc(/C=C(\C#N)C(=O)NCc2ccco2)c(C)n1-c1cccnc1 | -1 | -2 | -7 | 31* | ·
O=C(CCN1CCCCC1)NCC[C@H]1CC[C@@H](NC(=O)Cc2cccnc2)[C@@H](CO)O1 | · | · | · | · | 0
COc1ccccc1NC(=O)Nc1ccc2c(c1)C(=O)N(C)C[C@H](OC)[C@H](C)CN(C)[C@@H](C)CO2 | · | · | · | · | 1
C[C@H](CO)N1C[C@H](C)[C@@H](CN(C)C(=O)C2CCOCC2)Oc2ncc(C3=CCCC3)cc2C1=O | · | · | · | · | 1
O=C(N/N=C\C=C\c1ccc2c(c1)OCO2)c1ccc(F)cc1 | 6 | 18 | -3 | 30 | 0
CCOC(=O)c1sc(NC(=O)Nc2ccc(Cl)cc2)cc1C | 4 | -87 | 25* | 13 | -1
Cc1cccc(-n2cnc3c(c2=O)c2nc4ccccc4nc2n3Cc2ccco2)c1 | 16 | -3 | -5 | 7 | 1
C[C@@H]1CN([C@H](C)CO)C(=O)c2cccc(NS(=O)(=O)c3ccccc3)c2O[C@@H]1CN(C)CC1CC1 | · | · | · | · | 5
O=C(/C=C/c1ccco1)NC(=S)Nc1ccccc1 | -2 | 1 | 0 | 40* | 6
Cc1noc(C)c1S(=O)(=O)Nc1ccc2c(c1)C(=O)N([C@@H](C)CO)C[C@H](C)[C@H](CN(C)C(=O)Nc1ccccc1)O2 | · | · | · | · | -2
Cc1c(C)c2ccc(OC3CCCCC3=O)cc2oc1=O (stereo unspecified) | 153* | -2 | -2 | 9 | 1
N#Cc1c(C(F)(F)F)cc(-c2cccs2)nc1SCC(=O)O | 2 | -1 | -1 | 37* | 2
C=CCOc1cccc(/C=C\c2nc(O)c([N+](=O)[O-])c(=O)[nH]2)c1 | -5 | 0 | -3 | 18 | -1
O=C1CCCC2=C1C(c1ccncc1)n1c(nc3ccccc31)N2 (stereo unspecified) | + | -3 | 0 | 14 | ·
O=c1[nH]c(=O)n(Cc2ccccc2)c(O)c1C=NCCN1CCOCC1 | -2 | -4 | -2 | -7 | 0
O=C(NCc1ccccc1)[C@@H]1N[C@@H]2c3ccc(-c4ccccc4)c(=O)n3C[C@@H]2[C@H]1CO | · | · | · | · | -1
O=C(CCN1CCCCC1)NCC[C@H]1CC[C@H](NC(=O)Cc2cccnc2)[C@H](CO)O1 | · | · | · | · | 3
CC1=CC(C#N)(C#N)C(C#N)(C#N)C(c2ccccc2)N1 (stereo unspecified) | · | 43* | · | · | ·
COc1ccc(Cn2c(O)c(/C=N/NC(=O)c3cccnc3)c3ccccc3c2=O)cc1 | -9 | · | 14* | -8 | ·
COc1cc(/C=N/NC(=O)c2cn(-c3cccc(C)n3)cn2)ccc1O | -1 | 2 | -1 | 34* | ·
Cc1c(C(=O)N2CCCCC2)sc(NC(=O)c2ccco2)c1C#N | -2 | -3 | 2 | 40* | -4
SMILES | FBA Mtb inh | Rv3671c inh | FadD28 binding | GDH-TPI counter | BioA inh
N=c1c(C(=O)NCC2CCCO2)cc2c(=O)n3ccccc3nc2n1Cc1ccc(Cl)cc1 (stereo unspecified) | + | 0 | -2 | 0 | 3
O=C(O)CCCN1C(=O)C(=O)/C(=C(/O)c2ccc(Cl)cc2)C1c1ccccc1 (stereo unspecified) | 4 | -14 | 1 | 41* | -1
CC(=O)c1sc(Nc2ccccn2)nc1C | 2 | -4 | -3 | 47* | 0
CN=c1scc(-c2ccc([N+](=O)[O-])cc2)n1/N=C/c1ccco1 | -2 | 10 | -6 | 3 | -1
COCc1cc(=O)n2[nH]c(-c3cccc(Br)c3)cc2n1 | 9 | 4 | -4 | -5 | 9
O=C1OCCN1C(=O)[C@H]1[C@H](c2ccccc2)C(c2ccc(F)cc2)=NN1c1ccc(Br)cc1 | 35* | · | -1 | 24 | -1
CC(=O)c1cccc(CN2CCC(CO)(CCOc3ccccc3)CC2)c1 | 0 | -2 | -3 | -1 | -1
CNC[C@H]1OCCCC[C@H](C)Oc2ccc(NS(=O)(=O)c3ccc(F)cc3)cc2C(=O)N([C@@H](C)CO)C[C@H]1C | · | · | · | · | 17
CN(C)CC(=O)N[C@@H]1CC[C@@H](CCNC(=O)Nc2ccc(F)cc2)O[C@H]1CO | · | · | · | · | -4
Cc1cccn2c(=O)c3cc(C(=O)NCC4CCCO4)c(=N)n(C4CCCC4)c3nc12 (stereo unspecified) | + | 4 | -1 | 11 | 4
Cc1ccc(N=C2NC(=O)/C(=C/c3cccnc3)S2)c(C)c1 | -1 | -2 | -3 | 33* | ·
Nc1c(C(=O)OCC2CCCO2)c2nc3ccccc3nc2n1Cc1cccs1 (stereo unspecified) | 163* | -30 | -7 | 22 | 0
O=c1[nH][nH]c2c(N=Cc3ccccc3O)ccc(F)c12 | -3 | · | 16* | -2 | 1
Cc1cccc(/C=C\c2nc3ccccc3c(=O)[nH]2)c1 | -3 | -11 | 0 | 31* | -3
Cc1ccc(C(=O)O/N=C(\N)c2ccccn2)cc1 | 2 | -10 | -3 | -5 | 0
COCCOC(=O)c1c(C)oc2ccc(OC(=O)c3ccco3)cc12 | -1 | 2 | 1 | 2 | ·
CCCN1C[C@H](C)[C@H](OC)CN(C)C(=O)c2cc(NC(=O)C3CCOCC3)ccc2OC[C@H]1C | · | · | · | · | -3
O=C(N[C@@H]1CC[C@@H](CCn2cc(Cc3ccccc3)nn2)O[C@H]1CO)c1cnccn1 | · | · | · | · | 6
Cc1ccc(C(=O)Nc2nc(-c3ccccn3)cs2)s1 | 6 | -8 | -4 | 7 | 1
Cc1cc(C)n2cc(CSCc3ccco3)nc2n1 | 8 | 9 | -1 | 11 | 10
Cc1cc(-c2ccco2)c(C#N)c2nc3ccccc3n12 | 2 | -3 | -4 | 31* | -2
C[C@@H]1CCCCO[C@@H](CN(C)C(=O)CCC(F)(F)F)[C@@H](C)CN([C@@H](C)CO)C(=O)c2cc(N(C)C)ccc2O1 | · | · | · | · | 2
CCOC(=O)c1cc2c(=O)n3ccccc3nc2n(Cc2ccccc2)c1=N | 79* | 2 | -2 | -6 | 0
CCN(CC)CCN(Cc1cc2cc3c(cc2[nH]c1=O)OCCO3)C(=O)NC1CCCCC1 | 14 | 2 | -6 | 8 | 0
COc1ccc(OC)c2[nH]c(C(=O)N/N=C/c3ccccc3O)cc12 | 3 | 11 | 4 | 24 | 0
